Results: PubChem BioAssay (Tox21)
Results filed as inconclusive are left out. The source made the active and inactive calls. Unless noted, the call rests on the fitted dose curve; in most records, active means well fitted curve in the direction sought with a large enough effect in the repeat runs; inconclusive means weak or mixed curves; inactive means no such curve, though single readings can be large; an effect the other way counts as inactive or inconclusive.

Tests used:
[1] = qHTS assay to identify small molecule agonists of the hypoxia (HIF-1) signaling pathway - cell viability counter screen (AID 1224844; calls by dose curve; further: nearly all actives have a fitted effect of over 50% in size)
Procedure, shortened: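 Same wells as the HIF-1 reporter screen; ME-180 cells carrying HRE-bla, 17 hr treatment at 37C; CellTiter-Glo luminescence read after 30 min at room temperature.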

[2] = qHTS assay to identify small molecule agonists of H2AX (AID 1224845; active means well fitted activation curve with a large enough effect in the signal ratio in the repeat runs, not every such curve was filed as active; the % refers to the signal ratio)
Procedure, shortened: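 Wild-type CHO-K1 cells, plated overnight, exposed 3hr at 37C to 15 concentrations (0.76% DMSO final). Lysed, then HTRF anti-pH2AX (S139) cryptate and anti-H2AX-d2 antibodies, 24 hr room temperature; 665/620 nm emission read.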

[3] = qHTS assay to identify small molecule agonists of the hypoxia (HIF-1) signaling pathway (AID 1224846; active means well fitted activation curve with a large enough effect in the signal ratio in the repeat runs, not every such curve was filed as active; the % refers to the signal ratio)
Procedure, shortened: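 In ME-180 cells bearing an HRE-bla construct, 17 h treatment with DMSO-dissolved compounds at 37C was followed by CCF4-AM loading to quantify reporter induction.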

[4] = qHTS assay to identify small molecule agonists of H2AX - cell viability counter screen (AID 1224847; calls by dose curve; further: top concentration of the series differs between compounds; nearly all actives have a fitted effect of over 30% in size)
Procedure, shortened: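 Compounds tested at 15 concentrations were incubated 3 hr at 37C with wild-type CHO-K1 cells; cellular ATP-based luminescence (CellTiter-Glo) indicated viability.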

[5] = qHTS RealTime-Glo MT Cell Viability Assay in HepG2 cells - 24 hour (AID 1224867); further: nearly all actives have a fitted effect of over 50% in size
Procedure, shortened: (§1)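 Luminescence read-out: viable HepG2 cells reduce a prosubstrate to a NanoLuc substrate, giving a signal proportional to live cell number. Reads taken at 0, 8, 16, 24, 32 and 40 h of compound exposure at 37 C.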

[6] = qHTS RealTime-Glo MT Cell Viability Assay in HEK293 cells - 32 hour (AID 1224868); further: top concentration of the series differs between compounds; nearly all actives have a fitted effect of over 50% in size
Procedure, shortened: (§2)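 Nonlytic real-time viability readout: viable cells convert prosubstrate to NanoLuc substrate, giving luminescence proportional to live cell number. HEK293, 600 cells/well, compound added after 5 h, continuous culture at 37 C.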

[7] = A CellTox Green Cytotoxicity Assay to monitor cytotoxicity in HEK293 cells - 0 hour (AID 1224869); further: nearly all actives have a fitted effect of over 50% in size
Procedure, shortened: (§3)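 Homogeneous no-lysis format: HEK293 cell suspension mixed with CellTox Green reagent, seeded, incubated 5 h at 37 C/5% CO2, then dosed by pintool with compound in DMSO.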

[8] = qHTS RealTime-Glo MT Cell Viability Assay in HepG2 cells - 40 hour (AID 1224870); further: nearly all actives have a fitted effect of over 50% in size
Procedure, shortened: (§4)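 HepG2 cells (600/well) mixed with RealTime-Glo MT reagent, settled 5 h at 37 C/5% CO2 before compound addition. Nonlytic NanoLuc luminescence from viable-cell prosubstrate reduction read repeatedly during 40 h treatment at 37 C.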

[9] = qHTS RealTime-Glo MT Cell Viability Assay in HEK293 cells - 16 hour (AID 1224872)
Procedure, shortened: as §2

[10] = qHTS RealTime-Glo MT Cell Viability Assay in HepG2 cells - 8 hour (AID 1224873); further: nearly all actives have a fitted effect of over 55% in size
Procedure, shortened: as §4

[11] = qHTS RealTime-Glo MT Cell Viability Assay in HEK293 cells - 40 hour (AID 1224874); conditions: RealTime-Glo luminescence; max response: hits give low values; further: nearly all actives have a fitted effect of over 50% in size
Procedure, shortened: (§5)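 Measured as luminescence from the same continuously cultured HEK293 wells at successive time points (0, 8, 16, 24, 32, 40 h) after compound addition. Reagent present from seeding; dosing at 5 h; incubation 37 C.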

[12] = A CellTox Green Cytotoxicity Assay to monitor cytotoxicity in HEK293 cells - 24 hour (AID 1224875); further: nearly all actives have a fitted effect of over 45% in size
Procedure, shortened: as §3

[13] = A CellTox Green Cytotoxicity Assay to monitor cytotoxicity in HepG2 cells - 16 hour (AID 1224876); further: nearly all actives have a fitted effect of over 45% in size
Procedure, shortened: (§6)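 Fluorescent DNA-binding dye, 600 HepG2 cells/well, 5 h preincubation then compound in DMSO; same plates read at 0–40 h, 37 C.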

[14] = qHTS RealTime-Glo MT Cell Viability Assay in HepG2 cells - 32 hour (AID 1224877); further: nearly all actives have a fitted effect of over 55% in size
Procedure, shortened: as §1

[15] = A CellTox Green Cytotoxicity Assay to monitor cytotoxicity in HepG2 cells - 24 hour (AID 1224878); further: nearly all actives have a fitted effect of over 45% in size
Procedure, shortened: as §6

[16] = A CellTox Green Cytotoxicity Assay to monitor cytotoxicity in HepG2 cells - 40 hour (AID 1224879); further: nearly all actives have a fitted effect of over 40% in size
Procedure, shortened: as §6

[17] = qHTS RealTime-Glo MT Cell Viability Assay in HEK293 cells - 0 hour (AID 1224880); further: top concentration of the series differs between compounds; nearly all actives have a fitted effect of over 45% in size
Procedure, shortened: as §5

[18] = qHTS assay to identify small molecule antagonists of the estrogen related receptor (ERR) signaling pathway from Tox21 library (AID 1224848); further: nearly all actives have a fitted effect of over 50% in size
Procedure, shortened: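 Compounds dissolved in DMSO are pin-transferred onto ERR reporter cells (2,000 per well) that have settled for 6 h at 37 C. Plates then incubate 18 h at 37 C before ONE-Glo luciferase reagent and a luminescence read 30 min later.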

[19] = qHTS assay to identify small molecule agonists of the estrogen related receptor (ERR) signaling pathway from Tox21 library (AID 1224849; calls by dose curve; further: nearly all actives have a fitted effect of over 15% in size); conditions: ERR reporter cell line, ONE-Glo luciferase, 18 h; at 92.4 µM (top of the series) unless noted
Procedure, shortened: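 Reporter cells (ERR, NTP source) treated with Tox21 10K compounds 18 h, 37 C. Readout: ONE-Glo luminescence, 30 min RT.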

[20] = A CellTox Green Cytotoxicity Assay to monitor cytotoxicity in HEK293 cells - 40 hour (AID 1224871); further: nearly all actives have a fitted effect of over 45% in size
Procedure, shortened: as §3
On the % scale 0 is the no-effect control and ±100 the full control effect.

c1ccc(CNCc2ccccc2)cc1
inactive: Potency [1] | Potency [2] | outcome [3] | Potency [4] | Potency [5] | Potency [6] | Potency [7] | Potency [8] | Potency [9] | Potency [10] | max response [11] -7.12% | Potency [12] | Potency [13] | Potency [14] | Potency [15] | Potency [16] | Potency [17]

CCN(CC)C(C)=O
inactive: Potency [1] | Potency [2] | outcome [3] | Potency [4] | Potency [18] | activity change, positive = activation [19] 2.9% | Potency [5] | Potency [7] | Potency [20] | Potency [9] | Potency [10] | max response [11] 1.69% | Potency [12] | Potency [13] | Potency [15] | Potency [16] | Potency [17]

CCCC[C@H]1CN(CC2CCOCC2)C(=O)OC12CCN(C1(C)CCN(C(=O)c3c(C)ncnc3C)CC1)CC2
inactive: Potency [1] | Potency [2] | outcome [3] | Potency [4] | Potency [18] | activity change, positive = activation [19] -0.219% | Potency [5] | Potency [6] | Potency [7] | Potency [8] | Potency [20] | Potency [9] | Potency [10] | max response [11] 0.654% | Potency [12] | Potency [13] | Potency [14] | Potency [17]

CCN(CC)C(C)CN1c2ccccc2Sc2ccccc21 (stereo unspecified)
inactive: Potency [1] | Potency [2] | outcome [3] | Potency [4] | Potency [5] | Potency [6] | Potency [7] | Potency [8] | Potency [20] | Potency [9] | Potency [10] | Potency [12] | Potency [13] | Potency [14] | Potency [15] | Potency [16] | Potency [17]

CN1CCC(OC(c2ccccc2)c2ccccc2)CC1
inactive: Potency [1] | Potency [2] | outcome [3] | Potency [4] | Potency [5] | Potency [6] | Potency [7] | Potency [8] | Potency [10] | max response [11] -5.84% | Potency [12] | Potency [14] | Potency [15] | Potency [16] | Potency [17]

Cc1ccc(C(=O)C(C)CN2CCCCC2)cc1 (stereo unspecified)
inactive: Potency [1] | Potency [2] | outcome [3] | Potency [4] | Potency [18] | activity change, positive = activation [19] 4.97% [at 42.5 µM] | Potency [5] | Potency [6] | Potency [7] | Potency [20] | Potency [9] | Potency [10] | max response [11] 11.5% | Potency [12] | Potency [13] | Potency [15] | Potency [16] | Potency [17]

COc1ccc(C(C)=O)cc1
inactive: Potency [1] | Potency [2] | outcome [3] | Potency [4] | Potency [5] | Potency [7] | Potency [8] | Potency [20] | Potency [10] | max response [11] 21.1% | Potency [12] | Potency [13] | Potency [16] | Potency [17]
